Consider 17 compounds from PubChem BioAssay (NCATS).

A number with no mark means an inactive call. The source made the active and inactive calls. Calls come from the whole dose curve; as a rule, active = well fitted inhibition curve with a large enough effect; inconclusive = small, poorly fitted or top-dose-only effect; inactive = flat fitted curve, though single readings scatter.

In this assay the test system is Nanoluciferase (engineered Oplophorus gracilirostris luciferase). In words: Primary Nanoluciferase (NLuc) qHTS assay for identification of artifact compounds. (AID 1845222).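 Note: NLuc secreted into diluted conditioned medium of S16 cells; 0% = DMSO and -100% = no enzyme.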 Conditions: NLuc-conditioned medium, Nano-Glo luminescence, 5 min; series mostly up to 54.1 µM. The essentials:
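S16 cell supernatant NLuc, 1:55; cpds qHTS; 15 min RT dark; Nano-Glo substrate 1:100, 5 min; luminescence; Hill fit of % inhibition.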
In the case of `CCc1c(C(=O)C(N)=O)c2c(OCC(=O)OC)cccc2n1Cc1ccccc1`, the compound was called inactive.
With `Cc1cc(C(=O)CN2CCCC2)c(C)n1-c1ccc(F)cc1`, the outcome was inactive.
Take `COC1=CC(=O)O[C@@H](CCc2ccccc2)C1`: the outcome was inactive.
In the case of `C=C1[C@@H]2CC[C@@]3(C)[C@H](c4ccoc4)OC(=O)C[C@]13O[C@H]1CC(=O)C(C)(C)[C@H](C(OC(C)=O)C(=O)OC)[C@]12C` (some centres not stated), the result was inactive.
On the same count and under the same terms, the same measure for `CCN1C[C@]2(OC(=O)c3ccccc3NC(C)=O)CC[C@H](OC)[C@@]34[C@@H]2C[C@@H]([C@@H]13)[C@@]1(O)C[C@H](OC)[C@H]2C[C@@H]4[C@]1(O)[C@H]2OC`: “inactive”.
Still for that read-out and setting: in the case of `COC1C(O)C(OC2CCC3(C=O)C(CCC4C3CCC3(C)C(C5=CC(=O)OC5)CCC43O)C2)OC(C)C1OC1OC(CO)C(O)C(O)C1O` (configuration not stated) it was “inactive”.
Take `C/C=C(\C)C(=O)OC1C(C)OC(OC2C(C)OC(OC3CCC4(C)C(=CCC5C4CCC4(C)C(C(C)OC6OC(COC7OC(CO)C(O)C(O)C7O)C(O)C(O)C6O)CCC54O)C3)CC2OC)C(O)C1OC` (configuration not stated): the activity, negative = inhibition was 0% [at 11.6 µM].
Consider `CCN1C[C@]2(COC(=O)c3ccccc3N3C(=O)C[C@H](C)C3=O)CC[C@H](OC)[C@@]34[C@@H]5C[C@H]6[C@H](OC)[C@@H]5[C@](O)(C[C@@H]6OC)[C@](O)([C@@H](OC)[C@H]23)[C@@H]14`, for which the outcome was inactive.
The same measure, in the same setting: in the case of `CN1CCCC1CCOC(c1cc2nccc(C(=O)O)c2[nH]1)c1ccccc1Cl` (configuration not stated) it was “inactive”; in that of `CC(N)Cc1c[nH]c2ccccc12` (configuration not stated), “inactive”.
Same read-out and setting: the same measure for `CCN1C[C@]2(COC)[C@H](O)C[C@H](OC)[C@]34[C@@H]5C[C@]6(O)[C@H](OC(=O)c7ccccc7)[C@@H]5[C@@](O)([C@H]([C@H](OC)[C@H]23)[C@@H]14)[C@@H](O)[C@@H]6OC`: “inactive”; for `Clc1ccc(OCC2=NCCN2)cc1Cl`: “inactive”; for `CC(=O)OC1CC(O)C(C)(C)C2CC(OC(C)=O)C3(C)C(CCC4(C)C(c5ccoc5)C(=O)C5OC543)C12C` (configuration not stated): “inactive”.
Same read-out and setting: in the case of `CN(C)CCc1c[nH]c2ccc(CN3CCN(C)S3(=O)=O)cc12` it was “inactive”; in that of `COc1cc2c(cc1OC)[C@@]13CCN4CC5=CCO[C@H]6CC(=O)N2[C@H]1[C@H]6[C@H]5C[C@H]43`, “inactive”; in that of `C[C@H]1C(=O)O[C@H]2[C@H](O)[C@]34C5OC(=O)[C@]3(O[C@@H]3OC(=O)[C@H](O)C34[C@H](C(C)(C)C)[C@H]5O)C12O` (some centres not stated), “inactive”.
As for `C[C@]12CC[C@@H](O)C[C@H]1CC[C@@H]1[C@@H]2CC[C@]2(C)C(=O)CC[C@@H]12`, the compound was called inactive.
